Reference: PubChem BioAssay (NCATS)
Results filed as inconclusive are left out. The source made the active and inactive calls. Calls follow the shape of the dose curve; as a rule, active = well fitted inhibition curve with a large enough effect; inconclusive = small, poorly fitted or top-dose-only effect; inactive = flat fitted curve, though single readings scatter.

Tests used:
Assay in all cases: qHTS profiling for inhibitors of Plasmodium falciparum proliferation (AID 504749); also: nearly all actives have a fitted effect of over 60% in size
Conditions in all cases: P. falciparum in erythrocytes, SYBR Green DNA, 72 h; series mostly up to 28.7 µM
CP265 = tested on: CP265
Method in brief: (§1)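 SYBR Green fluorescence of parasite DNA, read after lysis and overnight dark incubation, measured growth over 72 h in erythrocyte culture at 0.3% parasitemia and 2.5% hematocrit. Data normalised to DMSO and 0.29 uM artemisinin, with plate-drift correction.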

CP266 = tested on: CP266
Method in brief: as §1

CP268 = tested on: CP268
Method in brief: as §1

CP269 = tested on: CP269
Method in brief: as §1

CP286 = tested on: CP286
Method in brief: as §1

CP291 = tested on: CP291
Method in brief: as §1

CP297 = tested on: CP297
Method in brief: as §1

CP305 = tested on: CP305
Method in brief: as §1

CP315 = tested on: CP315
Method in brief: as §1

CP325 = tested on: CP325
Method in brief: as §1

CP329 = tested on: CP329
Method in brief: as §1

DFO2036 = tested on: DFO2036
Method in brief: as §1

DIV14 = tested on: DIV14
Method in brief: as §1

DIV17 = tested on: DIV17
Method in brief: as §1

DIV30 = tested on: DIV30
Method in brief: as §1

Dd2 = tested on: Dd2
Method in brief: as §1

ECU = tested on: ECU
Method in brief: as §1

FAB9 = tested on: FAB9
Method in brief: as §1

GB4 = tested on: GB4
Method in brief: as §1

CP335 = tested on: CP335
Method in brief: as §1

Measured: Potency

CCC1(c2ccccc2)C(=O)NCNC1=O
not listed: CP335
inactive: all other assays above

Cn1c(=O)c2[nH]cnc2n(C)c1=O
inactive: all assays above

CC[N+](CC)(CC)CCOc1cccc(OCC[N+](CC)(CC)CC)c1OCC[N+](CC)(CC)CC
inactive: all assays above

Cn1c(=O)c2c(ncn2C)n(C)c1=O
inactive: all assays above

COc1ccc2[nH]cc(CCNC(C)=O)c2c1
not listed: CP315
inactive: all other assays above

NCCc1cnc[nH]1
inactive: all assays above

Cn1cnc2c1c(=O)[nH]c(=O)n2C
inactive: all assays above

NC(=O)OCC(COC(N)=O)c1ccccc1
not listed: CP335
inactive: all other assays above

Nc1nnc(-c2cccc(Cl)c2Cl)c(N)n1
not listed: DIV30
inactive: all other assays above
